In PubChem BioAssay:
The source made the active and inactive calls.

Key:
Albumin (Bos taurus) = Albumin (Bos taurus) (UniProt P02769); test: compounds binding labelled BSA control protein – biochemical, small-molecule microarray, Alexa647 label, 635/667 nm fluorescence, artefact control for SMM control protein annotation, profiling panel (AID 1118); details: BSA-A647 binding, fluorescence 635 nm, higher = more signal;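 also: score merges 667 nm emission intensity and signal-to-noise per printed compound spot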
[1] = probe aXIP binding to arrayed compounds – biochemical, NeuroSMM set, 635/667 nm fluorescence, primary screen (AID 1119); details: small-molecule microarray, higher = more signal, called active from +8 up or from −8 down;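 also: probe is the protein aXip251-270 applied at 1 µg/mL to compound-printed slides; binding of probe to printed compounds measured as 667 nm fluorescence plus signal to noise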
[2] = probe aNOTCH3 binding on compound microarray – biochemical, small-molecule microarray, 635/667 nm fluorescence, primary screen (AID 1120); details: higher = more signal;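 also: probe is a biotin-tagged antibody raised against NOTCH3 rather than NOTCH3 protein; score merges spot fluorescence near 667 nm with spot signal to noise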
[3] = probe aNOTCH2 binding on compound microarray – biochemical, small-molecule microarray, 635/667 nm fluorescence, primary screen (AID 1121); details: higher = more signal;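 also: score merges feature fluorescence read at 667 nm with its signal to noise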
[4] = target: Carbonic anhydrase 2 (Homo sapiens) (UniProt P00918); test: compounds binding carbonic anhydrase 2 – biochemical, small-molecule microarray, Alexa647-labelled CAII, profiling panel (AID 1122); details: CAII-A647 binding fluorescence, higher = more signal
[5] = COS7 lysate on small-molecule microarray, probe aHis, 635 nm (AID 1123); details: COS7 cell lysate, fluorescence, higher = more signal;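 also: z-score combines 667nm fluorescence intensity with signal-to-noise per printed compound spot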
[6] = probe aLAP1 signal on lysate-treated microarray – cell lysate, small-molecule microarray, COS7 lysate, primary screen (AID 1124); details: probe aLAP1, fluorescence, higher = more signal;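 also: lysate comes from COS7 cells expressing LAP1 and is applied at 0.3 µg/mL; score merges spot fluorescence near 667 nm with signal-to-noise over triplicate slides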
Sam68 (KHDRBS1) = test: compounds binding KHDRBS1 protein – biochemical, small-molecule microarray, 635 nm fluorescence, primary screen (AID 1125); details: higher = more signal;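 also: score merges 667 nm channel intensity with signal to noise over triplicate slides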
[7] = system: Chordin-like protein 2 (CHRDL2); test: compounds binding chordin-like 2 – biochemical, small-molecule microarray, 635 nm fluorescence, primary screen (AID 1126); details: fluorescence 635 nm, higher = more signal;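 also: printed compound slides probed with Chrdl2 protein at 4 µg/mL for 1 h at 4 C; score merges 667 nm emission intensity with signal to noise over three replicate slides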
[8] = target: Concanavalin-A (Canavalia ensiformis) (UniProt P02866); test: compounds binding concanavalin A lectin – biochemical, small-molecule microarray, Alexa647 label, 635 nm, artefact control for SMM control protein annotation, primary screen (AID 1127); details: ConA-A647 binding fluorescence, higher = more signal;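 also: z combines 667 nm emission intensity with signal-to-noise across three replicate slides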
[9] = compounds binding Alexa647 anti-His antibody – biochemical, small-molecule microarray, 635 nm fluorescence, artefact control for SMM control protein annotation, primary screen (AID 1128); details: higher = more signal;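 also: score merges feature fluorescence with signal-to-noise for each printed compound spot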
[10] = system: Human papillomavirus type 1a E7 protein (residues 1-88); test: HPV1a E7 small-molecule binders, primary screen, biochemical, small-molecule microarray, residues 1-88, 635 nm (AID 1129); details: small-molecule microarray binding, fluorescence 635 nm; higher = more signal
[11] = target: Focal adhesion kinase 1 (Homo sapiens) (UniProt Q05397); test: PTK2 protein binding on printed compound slides – biochemical, small-molecule microarray, 635/667 nm fluorescence, BSA, DTT, primary screen (AID 1130); details: 635 nm fluorescence, higher = more signal;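 also: composite of spot emission at 667 nm and signal to noise over triplicate slides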
[12] = system: Fibrinogen (Alexa647-labelled); test: Alexa647-fibrinogen binding to printed small molecules – biochemical, small-molecule microarray, 635/667 nm fluorescence, artefact control for SMM control-protein annotation, profiling panel (AID 1131); details: fibrinogen-A647 binding fluorescence, higher = more signal;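 also: z-score merges 667 nm fluorescence with per-spot signal-to-noise over triplicate slides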
[13] = target: Follistatin (Homo sapiens) (UniProt P19883); test: FST protein binding to printed compounds – biochemical, small-molecule microarray, 635/667 nm fluorescence, primary screen (AID 1132); details: 635 nm fluorescence, higher = more signal
[14] = target: Fibroblast growth factor 2 (Homo sapiens) (UniProt P09038); test: basic fibroblast growth factor binding to printed compounds – biochemical, small-molecule microarray, 635/667 nm fluorescence, primary screen (AID 1133); details: FGF2, fluorescence 635/667, higher = more signal
[15] = JC-1 mitochondrial potential readout, lung cancer cells – cell-based, A549, JC-1 fluorescence, basal, 24 h, 100 nL, profiling panel (AID 1138); details: higher = more signal;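 also: A549 lung adenocarcinoma cells under basal conditions with no added stimulus; test concentration not given here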
Lefty1 = Lefty1 protein binding to printed compounds – biochemical, small-molecule microarray, 635/667 nm fluorescence, primary screen (AID 1139); details: fluorescence 635/667, higher = more signal
[16] = system: wheat germ agglutinin (Triticum aestivum), Alexa647-labelled; test: Alexa647-WGA lectin binding to printed small molecules – biochemical, small-molecule microarray, 635/667 nm fluorescence, artefact control for SMM control-protein annotation, profiling panel (AID 1140); details: WGA-A647 binding, 635 nm fluorescence, higher = more signal;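 also: score merges 667 nm feature emission with signal to noise over triplicate slides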
[17] = target: Luciferin 4-monooxygenase (Photinus pyralis) (UniProt P08659); test: inhibition of purified Photinus pyralis luciferase – biochemical, luminescence, purified enzyme, 2006 set, primary screen (AID 1141); details: purified firefly luciferase, SteadyGlo luminescence, 30 min; higher = more signal, called active from +8 up or from −8 down;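 also: cell-free assay with purified firefly luciferase at 100 ng per well in PBS; test concentration not given here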
Luciferin 4-monooxygenase (Photinus pyralis), sequence (P08659 whole entry, looked up): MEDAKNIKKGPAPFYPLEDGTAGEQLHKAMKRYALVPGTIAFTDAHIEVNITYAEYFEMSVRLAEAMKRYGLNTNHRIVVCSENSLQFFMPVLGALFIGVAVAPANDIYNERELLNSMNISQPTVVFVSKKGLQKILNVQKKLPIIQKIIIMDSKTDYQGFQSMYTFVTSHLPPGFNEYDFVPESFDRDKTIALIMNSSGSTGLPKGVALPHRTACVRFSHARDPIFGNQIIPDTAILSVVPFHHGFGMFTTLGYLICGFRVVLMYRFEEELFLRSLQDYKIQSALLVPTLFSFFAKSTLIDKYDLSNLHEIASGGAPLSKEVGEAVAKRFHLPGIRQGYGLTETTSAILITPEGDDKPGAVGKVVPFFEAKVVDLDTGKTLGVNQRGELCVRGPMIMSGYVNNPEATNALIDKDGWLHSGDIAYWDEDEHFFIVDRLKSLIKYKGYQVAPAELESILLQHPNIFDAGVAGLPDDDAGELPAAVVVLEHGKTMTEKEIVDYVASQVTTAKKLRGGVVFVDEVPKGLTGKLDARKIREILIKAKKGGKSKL

Concanavalin-A (Canavalia ensiformis), sequence (P02866 whole entry, looked up): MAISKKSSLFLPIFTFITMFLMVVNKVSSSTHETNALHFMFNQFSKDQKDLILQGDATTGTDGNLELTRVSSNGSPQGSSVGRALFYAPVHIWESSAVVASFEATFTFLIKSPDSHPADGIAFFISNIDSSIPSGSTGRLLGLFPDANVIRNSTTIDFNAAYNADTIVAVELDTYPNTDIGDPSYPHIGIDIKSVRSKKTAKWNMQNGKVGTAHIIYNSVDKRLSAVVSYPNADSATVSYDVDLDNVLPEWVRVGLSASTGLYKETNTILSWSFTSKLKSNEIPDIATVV
Focal adhesion kinase 1 (Homo sapiens), sequence (Q05397 whole entry, looked up): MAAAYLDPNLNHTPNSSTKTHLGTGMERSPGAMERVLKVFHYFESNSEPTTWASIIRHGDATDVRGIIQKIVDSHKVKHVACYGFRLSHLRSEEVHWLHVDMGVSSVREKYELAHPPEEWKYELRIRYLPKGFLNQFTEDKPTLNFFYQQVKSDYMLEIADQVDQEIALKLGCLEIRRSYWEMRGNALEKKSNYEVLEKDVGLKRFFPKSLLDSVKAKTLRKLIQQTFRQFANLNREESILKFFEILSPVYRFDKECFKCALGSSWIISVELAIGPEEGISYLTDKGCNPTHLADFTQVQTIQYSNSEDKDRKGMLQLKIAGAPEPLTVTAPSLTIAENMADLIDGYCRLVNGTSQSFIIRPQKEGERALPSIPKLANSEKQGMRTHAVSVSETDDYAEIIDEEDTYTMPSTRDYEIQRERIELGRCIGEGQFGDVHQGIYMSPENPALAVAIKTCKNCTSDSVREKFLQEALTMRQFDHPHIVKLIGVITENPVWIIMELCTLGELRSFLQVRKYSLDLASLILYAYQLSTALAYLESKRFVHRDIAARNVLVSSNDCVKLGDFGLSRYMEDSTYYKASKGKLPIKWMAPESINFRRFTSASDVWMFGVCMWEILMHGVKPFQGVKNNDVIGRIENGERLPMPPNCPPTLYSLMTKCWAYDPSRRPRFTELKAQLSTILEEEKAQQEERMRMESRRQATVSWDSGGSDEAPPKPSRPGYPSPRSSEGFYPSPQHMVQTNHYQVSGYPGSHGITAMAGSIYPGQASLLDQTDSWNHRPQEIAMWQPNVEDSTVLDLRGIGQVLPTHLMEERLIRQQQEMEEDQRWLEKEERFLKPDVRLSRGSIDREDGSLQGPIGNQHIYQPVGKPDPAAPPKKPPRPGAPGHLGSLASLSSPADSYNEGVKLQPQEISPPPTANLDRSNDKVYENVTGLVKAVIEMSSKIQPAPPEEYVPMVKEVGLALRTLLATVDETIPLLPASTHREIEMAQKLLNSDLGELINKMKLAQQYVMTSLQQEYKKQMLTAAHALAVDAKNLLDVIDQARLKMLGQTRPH
Fibroblast growth factor 2 (Homo sapiens), sequence (P09038 whole entry, looked up): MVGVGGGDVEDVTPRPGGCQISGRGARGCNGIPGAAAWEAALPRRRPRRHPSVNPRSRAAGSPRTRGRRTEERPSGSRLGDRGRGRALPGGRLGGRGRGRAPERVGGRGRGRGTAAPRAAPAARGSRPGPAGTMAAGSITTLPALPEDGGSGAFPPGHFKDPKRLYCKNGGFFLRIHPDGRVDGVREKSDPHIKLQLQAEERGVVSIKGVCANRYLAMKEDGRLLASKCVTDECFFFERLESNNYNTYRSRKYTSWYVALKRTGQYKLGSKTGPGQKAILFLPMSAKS
Albumin (Bos taurus), sequence (P02769 whole entry, looked up): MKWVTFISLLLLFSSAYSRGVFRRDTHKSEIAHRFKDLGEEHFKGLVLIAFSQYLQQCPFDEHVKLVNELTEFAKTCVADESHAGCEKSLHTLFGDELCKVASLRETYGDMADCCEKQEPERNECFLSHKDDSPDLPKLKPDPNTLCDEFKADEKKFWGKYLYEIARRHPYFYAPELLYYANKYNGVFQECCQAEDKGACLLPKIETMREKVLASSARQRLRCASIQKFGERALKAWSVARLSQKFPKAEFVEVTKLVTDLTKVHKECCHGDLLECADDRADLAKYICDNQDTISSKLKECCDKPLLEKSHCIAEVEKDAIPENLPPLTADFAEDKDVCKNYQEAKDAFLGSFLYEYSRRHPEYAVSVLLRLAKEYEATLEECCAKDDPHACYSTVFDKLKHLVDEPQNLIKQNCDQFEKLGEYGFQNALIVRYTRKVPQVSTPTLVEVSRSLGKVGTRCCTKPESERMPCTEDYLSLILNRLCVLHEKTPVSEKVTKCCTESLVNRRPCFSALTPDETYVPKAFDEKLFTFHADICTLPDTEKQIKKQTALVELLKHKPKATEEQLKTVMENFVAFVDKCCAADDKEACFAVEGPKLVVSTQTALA
Follistatin (Homo sapiens), sequence (P19883 whole entry, looked up): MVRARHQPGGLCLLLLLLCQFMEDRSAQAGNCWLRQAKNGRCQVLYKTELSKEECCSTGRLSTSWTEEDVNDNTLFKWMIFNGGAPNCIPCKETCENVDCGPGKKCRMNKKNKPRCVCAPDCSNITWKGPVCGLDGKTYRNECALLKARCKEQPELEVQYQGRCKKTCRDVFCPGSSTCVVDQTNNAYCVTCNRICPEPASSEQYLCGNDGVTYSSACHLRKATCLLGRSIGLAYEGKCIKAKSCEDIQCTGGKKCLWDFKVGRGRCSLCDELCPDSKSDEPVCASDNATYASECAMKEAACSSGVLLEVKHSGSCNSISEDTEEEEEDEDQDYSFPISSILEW

Row | Compound | composite z-score (Albumin (Bos taurus)) | composite Z-score [1] | composite z-score [2] | composite z-score [3] | composite z-score [4] | composite z-score [5] | composite z-score [6] | composite z-score (Sam68 (KHDRBS1)) | composite z-score [7] | composite z-score [8] | composite z-score [9] | composite z-score [10] | composite z-score [11] | composite z-score [12] | composite z-score [13] | composite z-score [14] | z-score [15] | composite z-score (Lefty1) | composite z-score [16] | z-score [17]
1 | C[N+](C)(C)CCCC[C@@H]1NC(=O)[C@@H]2C[C@H](C(=O)NCCCCCCN)[C@H](c3cccc(OCCO)c3)N2C1=O | 0.919 | 1.24 (inactive) | 0.39 | 0.409 | 0.608 | 1.54 | 0.731 | 1.31 | 0.518 | 1.12 | 3.26 | 1.16 | 0.866 | 0.841 | 0.976 | 0.5 | 0.197 | 1.16 | 1.11 | -0.583 (inactive)
2 | C=C(COC)C(=O)CC[C@@H](OC(C)=O)c1cccc(OCCO)c1 | -0.693 | -0.0662 (inactive) | -0.0647 | -0.125 | 0.59 | -0.591 | -0.621 | -0.873 | -0.109 | -0.797 | 0.0219 | -1.04 | -0.653 | 0.567 | 1.09 | 1.48 | 0.655 | 0.146 | 0.0226 | -1.76 (inactive)
3 | COc1ccc(CCNC(=O)[C@@H]2c3ccccc3C(=O)N(C3CCCCC3)[C@H]2c2ccc(CO)cc2)cc1 | -0.295 | 0.0861 (inactive) | -0.119 | -0.0317 | 0.608 | 2.15 | 0.922 | 0.508 | -0.524 | 0.802 | 1.01 | 0.883 | 1.19 | 0.144 | 0.441 | 1.74 | -0.263 | -0.359 | 0.771 | -0.323 (inactive)
4 | COC(=O)C/C=C/C[C@]1(O)C(=O)N(C)c2ccccc21 | -0.475 | -0.571 (inactive) | 0.212 | -0.099 | 0.273 | 0.401 | 0.111 | 0.241 | 0.934 | -0.556 | -0.0221 | 0.243 | 1.03 | -0.0833 | 0.721 | 0.561 | 1.03 | 1.17 | 0.0278 | -1.63 (inactive)
5 | COCC(=C=CC[C@H](O)c1ccccc1OCCO)C[C@H](O)c1ccccn1 | 0.519 | 0.2 (inactive) | -0.116 | -0.0984 | 0.426 | -0.0733 | -0.144 | 0.544 | -0.123 | 0.215 | 0.247 | 0.128 | -0.17 | -0.473 | 1.02 | 0.262 | 1.5 | 0.426 | -0.0118 | -1.02 (inactive)
6 | COCCOC(=O)N1C(=O)[C@@]2(c3cc(C#CCCO)ccc31)[C@H](c1ccc(OCCO)cc1)N1[C@H](c3ccccc3)[C@H](c3ccccc3)OC(=O)[C@H]1[C@@H]2C(=O)Nc1nc2ccccc2s1 | 0.648 | -0.22 (inactive) | 0.0556 | 0.02 | 0.406 | 0.556 | 0.559 | 1.31 | 0.27 | 1.13 | 0.872 | 1.15 | 0.479 | 0.817 | 1.32 | 0.759 | -2.37 | 1.41 | 1.13 | -2.18 (inactive)
7 | [N-]=[N+]=NCc1ccccc1[C@H]1OC(c2ccc(OCCCO)cc2)=N[C@@]1(Cc1ccccc1N=[N+]=[N-])C(=O)NCC(O)CO (stereo not given in full) | 0.992 | 0.095 (inactive) | 0.483 | -0.0859 | 0.7 | 1.8 | 0.0939 | 1.3 | -0.603 | 1.09 | 0.363 | 1.22 | 0.566 | 0.711 | 1.13 | -0.401 | 0.118 | 0.194 | 1.12 | -2.09 (inactive)
8 | O=C(O)[C@@H]1C[C@@H]2C(=O)N3CCC[C@H]3C(=O)N2[C@@H]1c1ccc(O)cc1 | -0.0352 | 0.309 (inactive) | 0.0927 | -0.0126 | 0.579 | 0.538 | 0.619 | 0.721 | 0.931 | 0.878 | 2.3 | 0.258 | 0.251 | -0.0516 | 1.42 | 1.07 | -0.269 | 0.824 | 0.0465 | -0.985 (inactive)
9 | CC#CCO[Si](C#Cc1ccccc1)(C(C)C)C(C)C | -1.33 | -0.197 (inactive) | -0.365 | -0.156 | -0.624 | -0.445 | -0.353 | -1.18 | -0.913 | -1.46 | -1.71 | -1.42 | -0.357 | -0.965 | -0.711 | 0.0353 | -1.01 | -0.531 | -0.874 | 0.741 (inactive)
10 | O=C1C2C=CC(C(O)c3ccco3)N(Nc3ccccc3F)C2C(=O)N1c1ccccc1 (stereo not given) | 0.963 | 1.49 (inactive) | 0.101 | -0.104 | -0.0101 | 1.85 | 0.433 | 0.309 | -0.238 | 0.403 | 0.0678 | 0.512 | 0.705 | 0.791 | 0.235 | -0.327 | -0.537 | -0.531 | 0.826 | -0.0425 (inactive)
11 | CCCCCC1=C2CNC(C)(C(=O)OC)C=C2C(C)C1=O (stereo not given) | 0.673 | 0.239 (inactive) | -0.0716 | 0.0414 | 0.839 | 1.18 | 0.947 | -0.868 | -0.409 | -1.51 | 1.46 | -0.575 | -0.108 | -0.833 | -0.642 | -0.328 | 1.01 | -0.427 | 0.234 | 2.31 (inactive)
12 | NCCCCCNC(=O)[C@H]1C[C@H]2C(=O)N3CCC[C@H]3C(=O)N2[C@H]1c1cccc(OCCO)c1 | 0.729 | 0.325 (inactive) | 0.185 | 0.0305 | 0.705 | 1.59 | 0.466 | 0.967 | 0.18 | 0.894 | 3.3 | 0.987 | 0.0204 | 0.83 | 0.208 | -0.146 | -0.705 | -0.285 | 1.29 | -0.165 (inactive)
13 | COC(=O)[C@@]1(Cc2ccc(F)cc2)[C@H]2c3cc(C(=O)N(C)C)n(CCc4ccc(OC)c(Br)c4)c3C[C@H]2CN1C(=O)c1ccccc1 | 0.939 | 0.562 (inactive) | 0.613 | 0.363 | 0.487 | 1.44 | 0.0915 | -0.111 | -0.66 | 0.793 | 1.18 | 0.902 | 0.178 | 0.626 | -0.0313 | -0.433 | -0.638 | -0.337 | 0.187 | -0.499 (inactive)
14 | CC(C)C(CO)N1C(=O)[C@@H]2C3C(=O)OCCC/C=C\[C@H]3OC23C=CCN(c2ccc4ccccc4c2)C(=O)[C@@H]13 (stereo not given in full) | 0.974 | 0.503 (inactive) | -0.0716 | -0.156 | 0.941 | -0.201 | -0.18 | -1.02 | -1.28 | -0.612 | -0.236 | -0.696 | 0.374 | -1.62 | -0.0619 | -1.02 | 0.723 | 0.0124 | 0.562 | -0.526 (inactive)
15 | N[C@@H](Cc1ccccc1)C(=O)NCc1cn(Cc2ccccc2)nn1 | -0.337 | 0.961 (inactive) | -0.0656 | -0.101 | 0.431 | -0.276 | -0.0884 | -0.341 | 0.849 | -0.0527 | 0.615 | -0.096 | -0.519 | 0.395 | 1.15 | 0.416 | 0.154 | 0.2 | 0.309 | -0.352 (inactive)
16 | CCOC(=O)C[C@H]1[C@H](OC(=O)c2cc3ccccc3oc2=O)[C@@H](NC(=O)c2ccccc2)c2cc(OCCCO)ccc2N1C(=O)c1ccccc1 | -0.122 | 0.0916 (inactive) | -0.0199 | -0.147 | -0.129 | 0.236 | -0.155 | 0.64 | 0.498 | 0.535 | 0.29 | 0.828 | 0.138 | 0.37 | 0.744 | 1.18 | -0.816 | 0.443 | 0.0432 | 0.713 (inactive)
17 | COCCOC(=O)N1C(=O)[C@@]2(c3ccccc31)[C@H](C(=O)NC[C@H](O)c1ccccc1)[C@H]1C(=O)O[C@H](c3ccccc3)[C@H](c3ccccc3)N1[C@@H]2c1ccc(O)cc1 | -0.411 | 0.244 (inactive) | -0.198 | 0.0377 | 0.432 | 2.28 | 0.236 | 1.3 | 1.04 | 1.12 | 1.43 | 1.26 | 0.818 | 0.965 | 1.34 | 1.61 | -1.17 | 1.23 | 0.648 | 0.883 (inactive)
